# Measurements as given in PubChem BioAssay AID1347426 (Functional Genomics Laboratory (NCATS/FGL), 2020).
# About 1,400 (4.5%) of roughly 31,000 sequences were called active. Only a selection was taken, and actives are over-represented in it overall. Unmarked numbers belong to inactive results.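 How the source made its calls: active means median seed-adjusted z-score above 1 or below -1; inactive means the rest.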
# Assay: Novel Modifiers of Survival Motor Neuron (SMN) Protein: Gene Identification via Genome-wide siRNA Screen;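 further: luminescence tracks full-length SMN protein made from the SMN2 reporter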
# Settings: HEK293T SMN2-luciferase reporter, siRNA knockdown, 72 h; actives lie on both sides
# Summary of the method: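 Each of three siRNAs per gene is reverse-transfected (1 pmol) into reporter HEK293T cells whose luciferase output tracks SMN protein level. After 72 h culture, ONE-Glo luminescence is control-normalized, log10-transformed and MAD-standardized; Common Seed Analysis deprioritizes seed-driven hits.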
row,Sequence,median seed-adjusted z-score
1,GGUGAUGAGAGAUCCCAAUTT against PABPC4,-0.42
2,GGAAAUCUGUCACAUCGUATT against NR1I3,0.000933
3,GGGACUAGCUCUUCGCAUATT against PTGER3,-0.321
4,CAACCUAUCAUAUCUGUUUTT against SLC22A16,0.0878
5,GCUAUAAGCCGAUAGUAGATT against 11-Sep,-0.245
6,CAACAAAAGUUUCAUGCUATT against STK35,0.519
7,GGAUGAUUAUGCUAAUCUATT against GGPS1,-0.372
8,CAAAGGACCCAAUAGAAUUTT against GUCY2F,0.188
9,GAAAAAGGGUCACCAGAAATT against TSG101,1.48 (active)
10,GGCGAUUAGGAAACAUGAATT against PRKX,0.0341
11,GCUGUACACCGGCAUCGUATT against SLC5A5,1.01 (active)
12,GGAUCCAGCUUUUCCUCGATT against ABCC10,-1.56 (active)
13,CACUUACCAAGGAUACCAATT against PHC2,0.177
14,GGAACACCUUUAGUCAUGATT against ZNF790,0.245
15,GAAUUGGACAUUUCGGAUATT against NEK10,-0.0464
16,GGAUGAGAACAUUAAAACATT against COQ3,0.426
17,CCAGCUUAGUUCAAUAUGATT against GABRA4,0.549
18,GAGAAGAUGUGGACAUACATT against GRIA1,0.927
19,GAGCUUAGUGAUAAUAUAATT against ANP32E,-0.0648
20,GAACUUAGACCAACUUUAATT against COX5A,-0.348
21,GGAGGUCUAUAUUAUAAGATT against CFHR4,-0.0972
22,GCACCAUCGUCCUUGAACATT against DUOX1,-1.09 (active)

row,Sequence,median seed-adjusted z-score
1,GAAACAAAGUCUUAAUAUUTT against ATP1A4,0.116
2,GCAUCGCCCUGAUGAGUAATT against ADCY7,-0.0202
3,ACAGUUCUCUAUGACCUCATT against PLA2G4E,0.266
4,UGGUCAACUAGAAUACAUATT against RGPD5,-0.0931
5,CCAGCUCCACGAAAAAGAATT against ZNF395,-0.0986
6,GGAUCUGCACAGUCUUCUATT against PSKH2,0.0439
7,CAUGAACAGUUUAUCGUAATT against FMR1,0.504
8,GAAGUUCAUACUAAGCGUATT against TPR,-1.03 (active)
9,GCAUAGACACCAUCAUCAATT against GCLC,-0.21
10,CCAGCAUGGUUACUACGAATT against TRAIP,-0.018
11,GCUCUUCUAGACAUCGAUATT against NUBP1,-0.0975
12,GCACGAUAUUAUGAUCCAATT against PPAT,-1.51 (active)
13,GAAAUUGCCUAUUACUCUUTT against SLC19A2,-0.679
14,CCUGUGCUGUUAUGAAGCUTT against APC2,0.00354
15,CCAUGGAUUUUGUACUGCUTT against VPS35,-0.511
16,CAACAGCGAUUUGAUGGAATT against ERO1L,-0.251
17,CAACCAUAGUUAAAGUUAATT against TCP1,-1.02 (active)
18,GGAAAACAAGCUCAUCAAUTT against HOXA6,-0.282
19,CCACCUUGCAGAAAACCGATT against ITPR3,-1.28 (active)
20,GGAGGAGAUAGGCACUGAATT against TIGD3,0.486
21,GAGUGAAGAUGAGUUGACATT against XRCC6,0
22,CCGGGAAAGUAGAAUUACATT against IGF2BP1,-0.993

row,Sequence,median seed-adjusted z-score
1,GCGACUGUCUCGACAGAUATT against HTT,-0.234
2,CACAAGAUAUCAGGAGAAATT against FCRL2,-0.294
3,GCGAUGCCUAUAAAACCUATT against TRYX3,2.3 (active)
4,AUAUCAACUUGACCCACCATT against B3GNT7,-1.05 (active)
5,CCUACACGGUCCUUCGUAATT against HEPHL1,0.0681
6,CCAUGAUACUCCACUCCCATT against GUCA2A,0.121
7,AGCCCUCUUCUGACACUAATT against SERPINH1,0.186
8,GCAUGACCCUCGUCACAUATT against THBS1,-0.847
9,GGCUAUAAUAGACACGAGATT against CDH6,0
10,GCGGAGAUCAGAUUAGUCATT against NCL,1.33 (active)
11,GAAAGAUGUUGGGAAUAAATT against ST6GAL2,0.054
12,GUUGAGGUCUGGUAACAGATT against TMED1,0
13,GCCUGUUUCAAGACACUGATT against CRNN,-0.0758
14,GGCAGUGUUUAUUUACUAUTT against RHBDL2,0.0701
15,GAAUGAAGGUUUAUAUUGATT against EPHB3,-0.407
16,GGACGGUCGUGAUGGAUAATT against SAFB2,0.0394
17,GCUGUUGACUCACAAUGAUTT against GCLM,0.0509
18,GGAAAAUCAUCUUAUCAGATT against TEAD1,1.31 (active)
19,GGCUAUCUGCUGAAGCGCATT against RASAL1,-0.089
20,CAGUUCAAGUGACCAUUGATT against CD300LF,-0.264
21,AAGGUAAAAUUGAAGAGUUTT against SERPINB9,0
22,AGAAAGGUUUUACUACAAUTT against POLR2C,-2.95 (active)

row,Sequence,median seed-adjusted z-score
1,GAGCAGUACAGAACAGGAATT against HAAO,0.214
2,GCGGUUUACUAUAGACAAATT against IKBKAP,-0.0316
3,CAGUGGAUAUCAAGCUUAATT against OPA1,-0.182
4,GGGAGAGUGUGCUACGAAATT against NEIL1,-0.168
5,GCAGUUAACACUCAAGGAATT against MKKS,1.03 (active)
6,CCUCCUCGAUGCCUACAAATT against DIO2,-0.549
7,GGAUUUUUGAUUUUCCGAATT against TUBAL3,1.05 (active)
8,CCACCAAUCACGAACCUAATT against IL3RA,-0.951
9,GGUCUAUACAGAGUCAAUATT against MRCL3,-0.00909
10,GAGUUCCUCUUGGAUCUAATT against CASQ2,0.4
11,GAGACUUUCUACAAUACUATT against EIF4A2,0
12,GCAAGAUCUUAUCCACAGATT against CIP29,-1.18 (active)
13,CCUGGAUACCCUAAGCAAATT against PSMD2,-1.44 (active)
14,CGGUGCUCCCUGUCAUAAATT against CCR2,-0.00107
15,CAGCAGAGCCGAUCCAAGATT against GPR37L1,-0.0348
16,CGACACCGGAUAAACCAAATT against HES1,-0.262
17,GCUGUAACCUCUUCAUCUATT against BRUNOL6,-0.542
18,GGAACAGUCAUGCUGGAUATT against SLC4A7,0
19,CUACCGAGAUUUUAGAUGATT against POLE,-1.55 (active)
20,GAAACAUCAUUUUUGCGAATT against THBS4,-0.28
21,GUGCGAAGGUUUUUAAUCATT against ZNF816A,0.39
22,GGGAAGCCGCCUAUACCAATT against TK1,-0.0562

row,Sequence,median seed-adjusted z-score
1,AGGAGCUUGUUGAUCCCUATT against SLC7A8,-0.134
2,GCAGAGUCACUUUGACAAUTT against CHRNG,0.221
3,CACGGAUUCUUGUUGGAAATT against RAB33B,-0.758
4,GAAUCGGCGAUGUACUAGATT against NT5C3,-0.456
5,GCUCAUUGUACAUCUCAGATT against ZNF26,0
6,GAGUCCCAUUUACAGCUAUTT against PFTK2,-1.16 (active)
7,GCAAAGGCCUUGUACGUCATT against USP10,0.182
8,GACUGACGAUGACACGGAATT against KPNA6,-1.54 (active)
9,CCACUUCAAGAAAACUUCATT against ZSCAN22,0.277
10,GCAUCGACAUGGUUUCCGATT against GABRB3,0.0757
11,CAAGUUCUAUCACUCCUUUTT against IRX2,-0.409
12,AAACAGACAGAGAUAAGUATT against UBE2D3,1.62 (active)
13,GCCUCCUUCUUUGACCGGATT against NACC1,1.59 (active)
14,CAGUGGAUAUCUUGACCUATT against LDHA,0.401
15,ACAUCUUCAAGGCCCUUUUTT against CTDSP2,0.498
16,GCACUAUCCAGUUUGUGGATT against TUBA3E,-0.35
17,GGUUUUAGACCACACUAAATT against MSH3,0.428
18,GCUAUUGAGUUUGCCCAAATT against ADHFE1,0.418
19,GAUCCAAUGUAAACGUGGATT against GRLF1,0.0307
20,UCGCAAAGGUGAACACUCATT against PIN1,0.156
